# High-throughput results (PubChem)
# TLR4-MyD88 inh – inhibitors of human TLR4-MyD88 binding; Toll-like receptor 4 (Homo sapiens), O00206; Cell-based TLR4-MyD88 binding inhibition assay; inhibition, % at 10 µM; 0.06% of 16,000 active; AID 811, 2007; in the data active = inhibition above about 45%
# rat GALR2 ag – agonists of rat galanin receptor 2 (GALR2) | Galanin receptor type 2 (Rattus norvegicus), O08726 | 0.5% of 16,000 active | AID 833, 2007 | activation, % at 10 µM | cell-based GALR2 agonist screen; in the data active = activation above about 15%
# S1P1 ag – activates the human S1P1 receptor; S1P1 agonist cell-based reporter assay; Sphingosine 1-phosphate receptor 1 (Homo sapiens), P21453; 1.5% of 16,000 active; activation, % at 4.5 µM; in the data active = activation above about 80%
# Target sequence (P21453 whole entry, looked up): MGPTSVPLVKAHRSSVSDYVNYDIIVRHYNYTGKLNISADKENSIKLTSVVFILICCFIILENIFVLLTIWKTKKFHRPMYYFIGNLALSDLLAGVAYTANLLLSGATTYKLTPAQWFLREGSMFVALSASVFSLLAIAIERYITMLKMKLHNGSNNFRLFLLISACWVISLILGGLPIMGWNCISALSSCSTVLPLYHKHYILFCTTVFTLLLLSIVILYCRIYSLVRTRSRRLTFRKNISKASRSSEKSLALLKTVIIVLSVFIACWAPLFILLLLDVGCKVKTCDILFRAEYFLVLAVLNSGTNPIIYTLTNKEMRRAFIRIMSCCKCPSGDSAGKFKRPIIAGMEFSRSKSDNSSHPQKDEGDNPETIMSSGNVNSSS
# KOR antag MB – antagonists of human kappa opioid receptor OPRK1, Maybridge library; AID 652031, 2013; inhibition, % at 9 µM; Kappa-type opioid receptor (Homo sapiens), P41145; 0.4% of 16,000 active; OPRK1 cells, antagonist mode, fluorescence readout; in the data active = inhibition above about 50%
# * marks the source's active call; other numbers are inactive results; x = no result given. Sampled rows, rich in hits. Any-hit rate of the full collection: about 2.6%.
SMILES,TLR4-MyD88 inh,rat GALR2 ag,S1P1 ag,KOR antag MB
CCSc1ncccc1C(=O)O,-10.4,-5.8,2.0,-10.3
O=S(=O)(NCc1csc2ccc(Cl)cc12)c1ccc(C(F)(F)F)cc1,5.3,9.3,-4.9,-1.7
COc1cccc(C=NC2CCN(Cc3ccccc3)CC2)c1OC,11.7,0.9,-5.2,23.3
N#Cc1nc(=O)n(-c2ccc(OC(F)(F)F)cc2)c(N)c1N=Cc1ccc(C(F)(F)F)cc1,-3.5,-8.2,105.7*,16.1
Cc1ccsc1/C=C/C(=O)O/N=C(\N)c1ccc(C(F)(F)F)cc1,x,-4.8,100.1*,5.6
Cn1nc(-c2ccccc2)c(O)c(N=Nc2ccccc2)c1=O,-25.7,-5.5,3.8,-2.7
COC(=O)c1c(C)oc(C)c1S(=O)(=O)NCCSCc1c(F)cccc1Cl,-10.7,-4.5,32.4,-7.1
O=[N+]([O-])c1cnc(Sc2ccc(C(F)(F)F)cn2)s1,-0.1,-5.5,-23.8,14.8
O=S(=O)(Nc1cc(C(F)(F)F)cc(C(F)(F)F)c1)c1cccc2nsnc12,2.7,-2.5,88.8*,17.1
O=[N+]([O-])/C=C/c1c2ccccc2cc2ccccc12,-20.2,-8.7,23.6,72.0*
CN1C/C(=C\c2ccco2)C(=O)/C(=C/c2ccco2)C1,5.3,-5.2,-4.0,12.0
O=C(Cn1nnc(N2CCCC2)n1)NNC(=S)Nc1ccc(Cl)cc1,-7.7,-3.9,4.8,8.6
Cc1ccc(COc2ncnc3cc(Cl)ccc23)cc1,x,45.9*,-15.7,-2.0
Cc1c(C(=O)CC2OC(=O)C(Cl)=C2Cl)sc2ccc(Cl)cc12 (configuration not stated),5.7,-1.7,-23.2,10.7
C=CCNC(=S)NNC(=O)CSc1ccccc1[N+](=O)[O-],0.3,-4.3,9.2,-25.0
Cc1[nH]n(C)c(=O)c1N=Nc1ccc(C(C)C)cc1,2.1,-7.1,101.7*,-3.4
N#C/C(=C\Nc1ccc2c(c1)C(=O)OC2)C(=O)c1cccs1,-3.4,-1.0,-1.6,12.8
CC(=O)Nc1ccccc1-c1nnc(-c2ccc(C(C)(C)C)cc2)o1,-0.3,-9.0,103.8*,4.3
FC(F)(F)c1cc(-c2ccncc2)n[nH]1,9.4,-6.8,-6.0,8.9
O=S(=O)(Nc1ccc(F)c(Cl)c1)c1cc(Br)c(Br)s1,-15.2,-9.7,89.7*,-20.6
Cc1c(-c2nc(-c3ccc([N+](=O)[O-])o3)no2)n(C)oc1=O,1.5,-10.5,-10.7,3.9
CCC/C(O)=C(\C=N\c1ccc(C(=O)OC)o1)C(=O)OCC,1.3,-2.6,82.7*,-5.4
Fc1ccc(-c2nc(-c3ccccc3)no2)c(Cl)c1,1.8,-3.2,44.5,5.5
O=S(=O)(Nc1ccc2c(c1)OCCO2)c1csc(-c2cc(C(F)(F)F)on2)c1,6.0,-5.0,82.3*,3.4
Cc1csc2c(=O)n(CCSc3ccc(Cl)cc3)c(=O)[nH]c12,-2.0,-5.5,-23.4,-28.0
SMILES,TLR4-MyD88 inh,rat GALR2 ag,S1P1 ag,KOR antag MB
CN(C)c1ccc(/C=N/NC(=O)c2ccncc2)cc1,5.9,4.0,-1.2,-3.8
O=S(=O)(NCCSCc1csc2ccc(Cl)cc12)c1ccc(Cl)cc1,16.0,-5.3,90.0*,-22.6
COC(=O)c1ccc(/N=C/N(C)C)o1,5.5,-1.0,-0.2,-84.3
COC(=O)c1sc2ccccc2c1Cl,13.5,-2.6,107.5*,1.8
O=C(Nc1ccccc1)Nc1ccccc1Sc1nccc(C(F)(F)F)n1,-2.6,-9.7,3.4,-29.4
Oc1c(Cl)cc(Cl)cc1/C=N/NC(=S)NC1CC2CCC1C2 (configuration not stated),-101.3,51.0*,-70.8,-70.5
O=C(N/C(=C\c1ccc(-c2ccc([N+](=O)[O-])cc2)o1)c1nc2ccccc2[nH]1)c1ccccc1,49.9*,-17.3,68.1,112.8*
COc1ccccc1C1CCN(Cc2ccc3c(c2)CCC(C)(C)O3)CC1,-2.2,-1.9,-2.0,75.2*
Cc1cc(C)c(C(=O)Nc2cccnc2)c(CC(C)(C)C(=O)O)c1,1.9,-6.0,81.7*,13.5
O=C(O)c1nccnc1C(=O)N1CCN(c2ccc(C(F)(F)F)cn2)CC1,x,-4.2,9.7,-0.3
O=[N+]([O-])c1ccc(C2=NN(c3ccccc3)C(c3ccco3)C2)cc1 (configuration not stated),70.4*,-20.4,74.5,86.6*
Cn1nc(C(C)(C)C)cc1C(=O)Nc1cccnc1,-5.9,-7.5,-16.1,-19.1
O=C(N/N=C/c1ccccc1)/C(=C/c1ccccc1)NC(=O)c1ccccc1,-4.1,-8.2,-2.6,-5.3
Clc1ccc(COc2ccc(-c3noc(C4CC4)n3)cc2)cc1,0.3,-7.8,100.6*,0.3
Cc1noc(C)c1S(=O)(=O)N(Cc1ccccc1)C(C)C,-5.8,47.0*,3.3,-16.0
C=CCNC(=S)NNC(=O)c1oc2nc(-c3ccc(Cl)cc3)cc(-c3ccccc3)c2c1N,-5.8,-5.8,-6.3,66.2*
CC(=O)Nc1onc(C)c1-c1nc(-c2ccc(Cl)cc2Cl)cs1,6.3,-6.3,-4.1,50.5*
Cc1cc(-c2onc(C)c2/C(N)=N/OC(=O)c2ccccc2)no1,5.3,-5.6,-6.2,6.6
O=C1/C(=C/c2cccs2)CC/C1=C\c1cccs1,6.4,6.4,81.2*,4.1
Cc1cc(S(=O)(=O)Cc2ccc(NC(=O)C(Cl)(Cl)Cl)cc2)c(C)cc1Cl,-3.7,16.3*,5.0,-16.7
O=C(CSc1ccccn1)Nc1ccccc1Sc1nccc(C(F)(F)F)n1,11.4,-4.9,83.7*,4.6
N#C/C(=N\Nc1cccc(C(F)(F)F)c1)S(=O)(=O)c1ccsc1,-8.4,-10.0,97.0*,-2.4
Cc1nc(C(F)(F)F)c(C(=O)O/N=C(\N)c2cccc(C(F)(F)F)c2)s1,0.6,-7.8,99.0*,-5.2
O=C(c1ccc(Cl)cc1)n1ccc(-c2cccc([N+](=O)[O-])c2)n1,4.1,26.2*,-15.9,6.4
O=S(=O)(c1cc(Br)c(Br)s1)N1CCCCC1,4.1,-3.5,34.2,16.3
SMILES,TLR4-MyD88 inh,rat GALR2 ag,S1P1 ag,KOR antag MB
Cc1noc(C)c1C(=O)O/N=C(\N)Cn1ccc(C(F)(F)F)n1,5.7,-8.0,-7.7,5.7
O=C(Nc1ccc(-c2cnco2)cc1)c1csc([N+](=O)[O-])c1,6.3,-1.1,104.7*,2.6
Cc1c(-c2nc(-c3ccc(C(C)(C)C)cc3)no2)n(C)oc1=O,2.3,-2.8,95.4*,12.1
O=[N+]([O-])c1ccc(SC2=NCCS2)c([N+](=O)[O-])c1,-18.9,-8.0,113.3*,24.1
CSc1nc(/C=N/c2nc(C)cc(C)n2)c(O)n1Cc1cccc(Cl)c1,2.0,-3.6,102.7*,-18.6
O=C1NC(=S)S/C1=C\c1cc([N+](=O)[O-])ccc1Sc1ccc(C(F)(F)F)cn1,0.3,-3.4,108.1*,11.7
CSC1=NCC(=O)N1Cc1cccc(Cl)c1,0.3,-4.1,4.3,6.1
C#CC(C)(C)N1CNC(=S)NC1,0.5,-7.5,-3.3,6.4
O=C(Nc1ccc(Cl)cc1)c1csc([N+](=O)[O-])c1,0.0,-5.7,12.2,14.4
CCOC(=O)/C(C#N)=C/Nc1nc2ccc(C)cc2s1,-8.3,-5.3,87.1*,-0.5
O=S(=O)(Nc1ccc(Cl)cc1)c1ccc(-c2cc(C(F)(F)F)on2)s1,-3.8,-1.3,24.8,4.4
